Sampled rows, rich in hits. Any-hit rate of the full collection: about 3.6%.
HSP90 refold inh: inhibitors of HSP90 luciferase refolding in rabbit reticulocyte lysate | luciferase refolding luminescence, 3 h | inhibition, % at 5.6 µM | 0.91% of 290,000 active | AID 1789;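 active = inhibition above the screen-wide mean plus 3 SD, computed separately per campaign, cut at about 16% in these data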;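 also: 0% = DMSO wells and 100% = 60 µM geldanamycin wells; inhibitors lower the luminescence because luciferase stays unfolded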
LGR2 antag: inhibitors of bursicon-induced Drosophila LGR2 receptor cAMP signaling. HEK293 LGR2, CRE-luciferase, bursicon-stimulated, 4 h. 0.35% of 380,000 active. inhibition, % at 9.99 µM;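 active = drop in luminescence signal, shown as inhibition above about 50% in the replicate tests, limit read from the data, passing the limit was not always enough; inconclusive = probably only some replicates passing the limit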;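 also: agonist challenge used bursicon conditioned medium at about half maximal strength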
Peg3 prom inh: inhibitors of Peg3 promoter | 1.7% of 360,000 active | inhibition, % at 20 µM | AID 588405 | HeLa PEG-Prom luciferase reporter, luminescence, overnight;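 active = inhibition of at least 50% at 20 µM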
Mdm2 MdmX PPI: human Mdm2/MdmX binding inhibition | inhibition, % at 8 µM | 3% of 330,000 active | O15151+Q00987 | SaOS-2 split-luciferase Mdm2/MdmX complementation, luminescence | AID 485346;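 active = inhibition of at least 50% at 8 µM in the primary screen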
CF NFkB inh: blocks PAF-induced NF-kB reporter in cystic fibrosis cells; inhibition, % at 5 µM; 0.86% of 360,000 active; KKLEB NF-kB-GFP reporter, GFP fluorescence overnight;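 active = at least 50% inhibition at 5 µM, scaled per plate between neutral and stimulator controls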;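 also: PAF is a Pseudomonas aeruginosa culture filtrate used as stimulus; plate controls were PAF-stimulated DMSO wells for no effect and unstimulated DMSO wells for full effect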
KKLEB cytotox: CF airway cell cytotoxicity counter-screen | KKLEB CF airway cells viability, ATPlite luminescence, overnight; active compounds read low; cells stimulated with P. aeruginosa culture filtrate | activity change (cytotoxicity), % at 5 µM | 0.36% of 360,000 active | AID 602141;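 active = corrected activity change at or below -50% at 5 µM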
HSP90 confirm: HSP90 inhibition, confirmation assay. inhibition, % at 5.9 µM. rabbit reticulocyte lysate, luciferase refolding luminescence, 3 h. 64% of 2,300 active. shares compounds with HSP90 refold inh; in the data active = inhibition above about 18%;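 also: 0% = vehicle wells and 100% = reference inhibitor wells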
FLuc counter-1: firefly luciferase inhibition, HSP90 counter-screen | shares compounds with HSP90 refold inh | purified native firefly luciferase, luminescence | inhibition, % at 5.9 µM | 48% of 2,300 active | AID 1847;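 active = inhibition above the mean inhibition of all tested sample wells plus 3 SD, cut at about 10% in these data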;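 also: 0% = DMSO with luciferase and 100% = wells lacking luciferase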
Target sequence (P08659 whole entry, looked up): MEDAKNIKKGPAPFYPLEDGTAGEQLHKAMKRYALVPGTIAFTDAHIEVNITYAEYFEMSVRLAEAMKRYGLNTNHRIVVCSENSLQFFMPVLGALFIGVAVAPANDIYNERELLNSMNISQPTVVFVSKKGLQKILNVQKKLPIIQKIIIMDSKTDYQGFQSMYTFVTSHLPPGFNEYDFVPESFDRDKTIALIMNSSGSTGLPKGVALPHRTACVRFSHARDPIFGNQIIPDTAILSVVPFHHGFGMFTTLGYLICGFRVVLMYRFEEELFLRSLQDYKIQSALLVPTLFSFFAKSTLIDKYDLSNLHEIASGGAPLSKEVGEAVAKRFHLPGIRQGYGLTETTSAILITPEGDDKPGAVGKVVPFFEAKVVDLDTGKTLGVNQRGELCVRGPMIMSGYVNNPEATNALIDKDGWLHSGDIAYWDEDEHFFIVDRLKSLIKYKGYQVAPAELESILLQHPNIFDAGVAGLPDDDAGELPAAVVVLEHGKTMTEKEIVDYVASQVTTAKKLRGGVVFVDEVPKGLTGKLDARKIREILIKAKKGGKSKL
Mdm2 MdmX conf: confirmation of human Mdm2/MdmX interaction inhibitors | shares compounds with Mdm2 MdmX PPI | Mdm2-MdmX binding, luminescent assay | inhibition, % at 8 µM | 55% of 10,000 active; in the data active = inhibition above about 40%
FLuc counter-2: inhibits full-length luciferase, flagging false Mdm2/MdmX hits | inhibition, % at 8 µM | SaOS-2 full-length luciferase counterscreen, luminescence | 77% of 6,200 active | AID 504607 | shares compounds with Mdm2 MdmX PPI;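 active = mean inhibition at 8 µM reaching about 37%, which flags the compound as non-specific, limit read from the data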;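 also: p53-null SaOS-2 cells with luciferase driven by a doxycycline-inducible promoter; compound on cells about two nights before reading with doxycycline added after day one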
* marks the source's active call; other numbers are inactive results; ? = inconclusive; / = not tested or not shown.

SMILES	HSP90 refold inh	LGR2 antag	Peg3 prom inh	Mdm2 MdmX PPI	CF NFkB inh	KKLEB cytotox	HSP90 confirm	FLuc counter-1	Mdm2 MdmX conf	FLuc counter-2
CC(=O)n1c2c(c3ccccc31)OC(N)=C(C#N)C2c1ccc(C(C)C)cc1 (configuration not stated)	20*	18	-173	59*	2	8	10	24*	66*	131*
COc1ccccc1C(=O)N(CCC1CCCN1C)c1nc2ccccc2s1 (configuration not stated)	67*	98*	-30	82*	-2	-16	70*	69*	79*	106*
CNC[C@@H]1OCCCC[C@H](C)Oc2ccc(NS(=O)(=O)c3ccc(OC)cc3)cc2C(=O)N([C@@H](C)CO)C[C@@H]1C	/	-26	/	/	/	/	/	/	/	/
C[C@H]1CCCCO[C@H](CN(C)S(=O)(=O)c2cn(C)cn2)[C@@H](C)CN([C@@H](C)CO)C(=O)c2cc(NC(=O)Nc3ccccc3)ccc2O1	/	-6	/	/	/	/	/	/	/	/
COc1cc(CN2CCC(C(=O)NC(c3ccc(F)cc3)c3ccc4ccccc4n3)CC2)cc(OC)c1 (configuration not stated)	/	13	17	/	-11	8	/	/	/	/
Cc1ccc(-c2ccc(CN3C(C)C(=O)N(Cc4cn(Cc5ccco5)nn4)CCS3(=O)=O)cc2)cc1 (configuration not stated)	/	27	0	/	40	3	/	/	/	/
CCOC(=O)c1[nH]c2ccc(OC)cc2c1NC(=O)CN1CCN(c2ccccn2)CC1	0	/	/	-16	/	/	/	/	/	/
CCN1CCN(/C=N/c2nc3c(s2)CCCC3)CC1	65*	80*	55*	57*	-1	4	72*	42*	73*	91*
Cc1ccccc1C(=O)O/N=C(\N)c1ccccc1	24*	-102	30	86*	-16	7	49*	77*	41*	114*
COc1cccc(/C=N/NC(=O)c2[nH]c(C)c(C(=O)N/N=C/c3cccc(OC)c3O)c2C)c1O	32*	/	13	62*	-31	-13	-10	-19	43*	70*
COc1ccc(CN(C)C[C@@H]2OCCCC[C@@H](C)Oc3ccc(NS(=O)(=O)c4cn(C)cn4)cc3C(=O)N([C@H](C)CO)C[C@@H]2C)cc1	/	4	/	/	/	/	/	/	/	/
CCCCCCSc1cccc(-c2nc3ccc(C)cn3c2NCc2ccccc2)c1	/	-91	-59	-2	21	9	/	/	/	/
CCC(=O)N1[C@H](CN(C(C)C)S(C)(=O)=O)[C@H](c2ccccc2)[C@@H]1CO	/	-9	/	/	/	/	/	/	/	/
C[C@@H]1CCCCO[C@H](CN(C)Cc2ccncc2)[C@H](C)CN([C@H](C)CO)C(=O)c2cc(NC(=O)Nc3ccc(F)cc3)ccc2O1	/	-6	/	/	/	/	/	/	/	/
COc1cccc(-c2nc(-c3ccccn3)no2)c1	69*	/	/	55*	/	/	86*	78*	33	57*
COc1ccc(CCNc2nnc(Sc3nnnn3-c3ccccc3)s2)cc1OC	-2	/	18	79*	44	-32	/	/	70*	83*
Cc1cccc(N2C(=O)C(Oc3ccc(Cl)cc3Cl)C2C(=O)O)c1C (configuration not stated)	-7	-7	7	-16	-8	28	/	/	/	/
Cc1c(C(=O)N2CCN(c3ccc([N+](=O)[O-])cc3)CC2)oc2ccccc12	/	-9	24	10	11	4	/	/	/	/
CCN(CC)c1ccc2cc(/C(N)=N/NC(=O)c3cccs3)c(=O)oc2c1	22*	/	/	85*	/	/	4	-1	71*	84*
C[C@H](CO)N1C[C@H](C)[C@H](CN(C)Cc2ccc3c(c2)OCO3)Oc2cc(-c3cccc(C(=O)N(C)C)c3)ccc2S1(=O)=O	/	-5	/	/	/	/	/	/	/	/
Cc1ccc(C(=O)O/N=C(\N)c2ccccn2)c(C)c1	92*	101*	106*	99*	30	-46	97*	94*	98*	51*
Cc1cc(=O)oc2cc(O)cc(O)c12	/	12	-3	/	-9	-10	/	/	/	/
O=C1c2cc(F)ccc2-n2c1nc1ccccc1c2=O	73*	14	8	63*	83*	-27	68*	-5	34	23
CN1c2ccc(-c3ccc(F)cc3)cc2[C@H]2[C@H](CCN2C(=O)C2CCOCC2)[C@@H]1CO	/	10	/	/	/	/	/	/	/	/
O=C(CC1CC1)N1CC[C@@H]2[C@@H](CO)Nc3ccc(-c4cccc(F)c4)cc3[C@@H]21	/	-11	/	/	/	/	/	/	/	/
SMILES	HSP90 refold inh	LGR2 antag	Peg3 prom inh	Mdm2 MdmX PPI	CF NFkB inh	KKLEB cytotox	HSP90 confirm	FLuc counter-1	Mdm2 MdmX conf	FLuc counter-2
O=C(C[C@@H]1C[C@H]2c3cc(NC(=O)NC4CCCC4)ccc3O[C@H]2[C@H](CO)O1)NCCN1CCCCC1	/	-1	/	/	/	/	/	/	/	/
COc1cc(OC)c(NC2=CC(=O)C(=O)c3ccccc32)cc1Cl	44*	-13	4	70*	85*	-21	34*	-6	66*	46*
COCCNc1nc(NCc2ccccc2OC)c2sccc2n1	/	-1	17	/	-39	6	/	/	/	/
Cn1c2ccccc2c(=O)c2cc(C#CC3(O)CCCCC3)ccc21	72*	82*	43	69*	-133	-72*	76*	71*	53*	169*
Cc1cc(C(=O)CSc2ccc(F)cc2)cc(C)c1OC(=S)N(C)C	75*	/	-36	58*	20	-3	70*	74*	84*	107*
C[C@@H]1CN([C@@H](C)CO)C(=O)c2cc(NS(=O)(=O)c3ccc(F)cc3)ccc2O[C@@H]1CN(C)Cc1ccncc1	/	6	/	/	/	/	/	/	/	/
c1ccc(-c2noc(-c3ccc4ccccc4c3)n2)nc1	78*	/	87*	80*	-42	-91*	97*	92*	83*	27
C[C@@H]1CN([C@H](C)CO)C(=O)c2cccc(NC(=O)Nc3ccc4c(c3)OCO4)c2O[C@H]1CN(C)Cc1ccc(Cl)c(Cl)c1	/	7	/	/	/	/	/	/	/	/
O=C1c2ccccc2C(=O)c2[nH]c(=O)[nH]c21	24*	35	82*	69*	96*	-42	19*	-10	44*	48*
COc1ccc(-c2cn3c(C)c(C(=O)NC(C)C)sc3n2)cc1	1	/	-141	14	6	4	/	/	/	/
O=C(Cc1nc2ccccc2[nH]1)c1cccc([N+](=O)[O-])c1	20*	?	-49	87*	37	-32	27*	5	77*	39*
CN=c1scc(-c2ccccc2Br)n1/N=C/c1ccc[nH]1	62*	/	/	60*	/	/	72*	70*	69*	143*
CCN(CC)c1ccc(/C=N/Nc2nc3ccccc3[nH]2)c(O)c1	40*	/	-12	58*	-4	5	23*	-18	74*	40*

Assay outcomes as filed in PubChem.
